Data from ChEMBL document CHEMBL4513156, “CO-ADD screening of NCPRI (Romania) compounds”.
Potency and affinity values are given separately.

Legend:
[1] = system: Staphylococcus aureus; settings: Concentration 32 ug.mL-1; ASSAY_TEST Inhibition of Bacterial Growth; detection method Absorption (OD600); MEDIA CAMHB; plate type 384well; NBS; CORNING #3640; time 18 hr
[2] = system: Escherichia coli; settings: Concentration 32 ug.mL-1; ASSAY_TEST Inhibition of Bacterial Growth; detection method Absorption (OD600); MEDIA CAMHB; plate type 384well; NBS; CORNING #3640; time 18 hr

| SMILES | Inhibition [1] [%] | Inhibition [2] [%] |
| --- | --- | --- |
| O=C(NN=CC[C@@H]1[C@@H](COC2CCCCO2)[C@H](OC2CCCCO2)C[C@@H]1O)c1ccncc1 (some centres undefined) | 12.15 | 6.4 |
| O=C(N/N=C1/C[C@@H]2[C@H](COC(c3ccccc3)(c3ccccc3)c3ccccc3)C[C@H](COC(c3ccccc3)(c3ccccc3)c3ccccc3)[C@@H]2C1)c1ccncc1 | -0.42 | 11.41 |
| O=C(NNC(c1ccccc1)(c1ccccc1)c1ccccc1)c1ccncc1 | 1.88 | 5.22 |
| O=C(NN=C[C@H]1[C@H]2CC(O)OC[C@H]2C[C@H]1O)c1ccncc1 (some centres undefined) | 15.22 | 4.63 |
| CC(C)(C)[Si](C)(C)OCC1C2C[C@H]3C1[C@@H]3/C2=N/NC(=O)c1ccncc1 (some centres undefined) | 14.57 | 8.28 |
| O=C(N/N=C1/C[C@H]2[C@H](CO)[C@@H]1C[C@@H]2Cl)c1ccncc1 | 26.26 | 16.12 |
| O=C(NNC(=O)c1cccc([N+](=O)[O-])c1C(=O)O)c1ccncc1 | 23.26 | 20.08 |
| O=C(NN=CC[C@@H]1[C@@H](/C=C/[C@@H](O)CCc2ccccc2)[C@H](OC(=O)c2ccccc2)C[C@@H]1O)c1ccncc1 | 18.76 | 8.83 |
| O=C(NNC(=O)[C@@H]1C[C@H](C(=O)O)[C@@H]2CCC[C@@H]21)c1ccncc1 | 31.35 | 13.96 |
| O=C(N/N=C1\C[C@@H]2[C@@H](CO)[C@H]1C[C@H]2Cl)c1ccncc1 | 26.12 | 15.81 |
| O=C(NN=C[C@H]1[C@@H]2CCO[C@@H]2C[C@@H]1O)c1ccncc1 | 13.82 | 5.67 |
| O=C1C[C@@H]2[C@@H](C=NNC(=O)c3ccncc3)[C@@H](C[C@H]2Cl)O1 | 33.55 | 18.72 |
| O=C1C[C@H]2[C@H](/C=N/NC(=O)c3ccncc3)[C@H](C[C@@H]2Cl)O1 | 34.06 | 18.17 |
| O=C(NN=CC[C@H]1[C@H](CO)[C@@H](O)C[C@H]1O)c1ccncc1 | 21.6 | 12.24 |
| O=C(NN=CC[C@@H]1[C@@H](/C=C/[C@@H](O)CCc2ccccc2)[C@H](O)C[C@@H]1O)c1ccncc1 | 16.65 | 9.46 |
| O=C(N/N=C/COc1cccc(Cl)c1)c1ccncc1 | 8.36 | 6.4 |
| NNC(=O)c1ccncc1 [ISONIAZID] | 27.38 | 20.51 |
| O=C(N/N=C/C[C@@H]1[C@@H](CO)[C@H](O)C[C@@H]1O)c1ccncc1 | 22.27 | 13.16 |
| CC(C)(C)[Si](C)(C)O[C@H](/C=C/[C@@H]1[C@@H](CC=NNC(=O)c2ccncc2)[C@@H](O)C[C@H]1O[Si](C)(C)C(C)(C)C)CCc1ccccc1 | 11.86 | 7.54 |
| O=C(N/N=C1\CC[C@@H]2[C@H]1[C@H](OC(=O)c1ccccc1)C[C@@H]2OC(=O)c1ccccc1)c1ccncc1 | 27.83 | 14.7 |
| CC(C)(C)[Si](C)(C)OC[C@H]1[C@H](CC=NNC(=O)c2ccncc2)[C@H](O)C[C@@H]1O[Si](C)(C)C(C)(C)C | 21.42 | 11.91 |
| O=C(N/N=C1/C[C@@H]2[C@@H](C(=O)O)[C@H]1C[C@H]2Cl)c1ccncc1 | 32.79 | 18 |
| O=C(N/N=C1/C2C[C@H]3C(C2CO)[C@H]13)c1ccncc1 (some centres undefined) | 21.76 | 11.47 |
| O=C(NNC(=O)[C@@H]1C[C@H](C(=O)O)[C@@H]2CC=C[C@@H]21)c1ccncc1 | 32.09 | 14.78 |
| O=C(N/N=C/C[C@@H]1[C@@H](/C=C/[C@@H](O)COc2ccccc2)[C@H](O)C[C@@H]1O)c1ccncc1 | 16.08 | 10.98 |
| O=C(ON/N=C/[C@@H]1[C@@H]2C[C@H](Cl)[C@H]1C[C@H]2O)c1ccncc1 | 25.17 | 12.76 |
| O=C(N/N=C/CCCO)c1ccncc1 | 10.52 | 5.12 |
